Screening data from PubChem BioAssay.
Rows were chosen to be rich in hits. Some 9% of all compounds tested hit in one or more screens of this group.
BAZ2B block: BAZ2B (human) inhibition | Q9UIF8 | AlphaScreen BAZ2B-H3K14Ac peptide displacement | Potency, µM (doses to about 114 µM), for the others: top-dose activity change, negative = inhibition, actives largely listed as inhibitors | 360,000 tested, 4.4% active | AID 504333; note: % is set by controls: 0 for no effect and ±100 for the full control effect; nearly all actives have a fitted effect of over 60% in size
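AlphaScreen luminescence quantifies BAZ2B engagement of H3K14Ac peptide; the protein and biotinylated peptide are both at 50 nM final, buffer PBS pH 7.4 with 0.01% Tween-20, all steps at room temperature.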
G9a block: G9a (human) methyltransferase inhibition; 350,000 tested, 8.8% active; G9a H3K9 monomethylation, AlphaScreen, 2 h; Potency, µM (doses to about 102 µM), inactives show at the highest dose activity, negative = inhibition, most hits filed as inhibitors; note: % is set by controls: 0 for no effect and ±100 for the full control effect; nearly all actives have a fitted effect of over 75% in size
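Signal arises when biotinylated H3K9 peptide, once monomethylated, bridges streptavidin donor and antibody-captured acceptor beads. Enzyme at 20 nM was preincubated 15 min with test compounds; peptide 500 nM and SAM 20 uM then reacted for 2 h.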
JMJD2A Tudor inh: blocks the human JMJD2A Tudor domain | 390,000 tested, 4.4% active | AID 504339 | O75164 | Potency, µM (titrated, usually from 114 µM), for the others: at the highest dose activity change, negative = inhibition, most hits filed as inhibitors | AlphaScreen JMJD2A-Tudor / H3K4me3 peptide binding; note: % is set by controls: 0 for no effect and ±100 for the full control effect; nearly all actives have a fitted effect of over 50% in size
HP1b binding inh: HP1-beta chromodomain-methylated histone interaction inhibition; Potency, µM (titrated, usually from 114 µM), for inactives: top-dose activity change, negative = inhibition, actives largely listed as inhibitors; 390,000 tested, 0.56% active; P83916; AlphaScreen HP1-beta / biotin-H3K9me3 peptide binding; AID 540317; note: nearly all actives have a fitted effect of over 70% in size
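AlphaScreen: HP1-beta (50 nM) preformed 30 min with biotin-H3(1-18)K9me3 peptide (50 nM) in PBS pH 7.4, 0.01% Tween-20. Compound added for 30 min at RT, then streptavidin donor/nickel chelate acceptor beads (10 ug/mL) for 30 min.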
PLK1 PBD block: blocks phosphopeptide binding to human PLK1 polo-box domain | Plk1 PBD binding of FITC phosphopeptide, fluorescence polarization | Potency, µM, for the others: max response, negative = inhibition, actives largely listed as inhibitors | 360,000 tested, 2.8% active | AID 720504; note: series mostly up to about 57 µM; % is set by controls: 0 for no effect and ±100 for the full control effect; nearly all actives have a fitted effect of over 65% in size
Target sequence (P53350 whole entry, looked up, the tested form may be a part): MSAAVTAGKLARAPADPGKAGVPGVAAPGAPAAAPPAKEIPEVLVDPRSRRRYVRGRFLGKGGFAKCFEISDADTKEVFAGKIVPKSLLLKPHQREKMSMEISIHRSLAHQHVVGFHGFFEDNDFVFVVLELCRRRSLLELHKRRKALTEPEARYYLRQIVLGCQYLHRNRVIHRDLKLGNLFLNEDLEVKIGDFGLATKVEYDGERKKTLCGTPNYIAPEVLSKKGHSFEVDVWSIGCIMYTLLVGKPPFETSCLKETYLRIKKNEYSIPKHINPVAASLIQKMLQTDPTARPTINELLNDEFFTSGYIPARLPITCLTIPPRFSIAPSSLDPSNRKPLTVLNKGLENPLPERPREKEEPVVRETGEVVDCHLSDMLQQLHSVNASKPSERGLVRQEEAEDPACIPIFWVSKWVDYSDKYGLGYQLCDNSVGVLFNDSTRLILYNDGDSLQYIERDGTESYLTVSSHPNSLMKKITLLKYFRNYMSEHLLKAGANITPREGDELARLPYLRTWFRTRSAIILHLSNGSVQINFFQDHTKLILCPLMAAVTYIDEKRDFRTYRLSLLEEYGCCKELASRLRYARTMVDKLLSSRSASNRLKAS
ALOX12 inh: ALOX12 (human) lipoxygenase inhibition; purified 12hLO, xylenol orange hydroperoxide absorbance; Potency, µM (doses to about 108 µM), for the others: at the highest dose activity change, negative = inhibition, most hits filed as inhibitors; 580,000 tested, 1.1% active; note: % is set by controls: 0 for no effect and ±100 for the full control effect
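Purified human 12hLO (150 nM final) in 25 mM Hepes, 0.01% Triton X-100, pH 7.0 was preincubated 15 min at room temperature with compound. Then 40 uM arachidonic acid was added, 30 min. Hydroperoxide was read by Fe-XO absorbance ratio 573/405 nm.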
* marks the source's active call; other numbers are inactive results; [ ] = dose if it differs, or a comment. Calls come from the whole dose curve; as a rule, active = well fitted curve in the direction sought with a large enough effect; inconclusive = small, poorly fitted or top-dose-only effect, or another doubt; inactive = no such curve, though single readings can be large; an effect the other way counts as inactive or inconclusive. Potency is the fitted concentration of half-maximal effect.

`COc1ccc(C(=O)N/C(=C\c2cn(C)c3ccccc23)C(=O)N2CCN(C)CC2)cc1` gave BAZ2B block -38%, G9a block 45µM*, JMJD2A Tudor inh -30%, HP1b binding inh 41%, PLK1 PBD block -15% and ALOX12 inh -30%.
Cc1ccc(-n2ncc3c(=O)n(CC(=O)N4CCN(C(=O)c5ccco5)CC4)cnc32)cc1 was read as BAZ2B block 8%, G9a block 34%[12.7 µM], JMJD2A Tudor inh -2%, HP1b binding inh 26%, PLK1 PBD block -3% and ALOX12 inh -8%.
Screening O=C(c1cc(F)ccc1F)N1CCOc2ccc(CN3CCc4ccccc4C3)cc2C1 returned ALOX12 inh 28%.
`O=C(CCC1CCN(C(=O)c2ccccc2)CC1)NCCN1CCCCC1` gave ALOX12 inh 31%.
Screening CCOC(=O)C(NC(=O)COc1ccc(Oc2ccccc2)cc1)C(=O)OCC returned ALOX12 inh 9%.
For Cc1cccc(C(=O)NCC(=O)N2CCCCCCC2)c1 the results were BAZ2B block -5%, G9a block -1%[12.7 µM], JMJD2A Tudor inh -10%, HP1b binding inh 29%, PLK1 PBD block -9% and ALOX12 inh 16%.
CCN(CC)S(=O)(=O)c1ccc(N2CCN(C)CC2)c(NC(=O)c2cc(=O)c3ccccc3o2)c1 was read as BAZ2B block 29%, G9a block 1%, JMJD2A Tudor inh -11%, HP1b binding inh -18%, PLK1 PBD block -1% and ALOX12 inh -12%.
`CC1(c2nnc(-c3ccccc3)o2)CC(c2cccc(Cl)c2)=NO1` (configuration not stated) gave BAZ2B block 3%, G9a block -7%[12.7 µM], JMJD2A Tudor inh 37%, HP1b binding inh 95%, PLK1 PBD block -3% and ALOX12 inh inconclusive.
For CN(C(=S)Nc1ccccc1)c1ccccc1 the results were BAZ2B block -20%, G9a block -10%, JMJD2A Tudor inh 21%, HP1b binding inh 2%, PLK1 PBD block -6% and ALOX12 inh -19%.
For Cn1cccc1/C=C1\SC(=S)N(Nc2ccccc2)C1=O the results were BAZ2B block 20µM*, JMJD2A Tudor inh inconclusive, HP1b binding inh inconclusive, PLK1 PBD block 9% and ALOX12 inh inconclusive.
For O=C(CSc1nc2ccccc2[nH]1)N=Nc1c(O)[nH]c2ccccc12 the results were BAZ2B block -30%, G9a block 45µM*, JMJD2A Tudor inh -28%, HP1b binding inh 3%, PLK1 PBD block inconclusive and ALOX12 inh 9%.
For Fc1ccccc1C1c2cccn2CCN1C(=S)Nc1cccc(Br)c1 (configuration not stated) the results were BAZ2B block inconclusive, G9a block inconclusive, JMJD2A Tudor inh -1%, HP1b binding inh 20%, PLK1 PBD block -2% and ALOX12 inh -2%.
`CCOC(=O)C1(CC)CC(CSc2nc3ccccc3[nH]2)OC1=O` (configuration not stated) gave BAZ2B block inconclusive, G9a block -9%[12.7 µM], JMJD2A Tudor inh 89µM*, HP1b binding inh 14%, PLK1 PBD block 2% and ALOX12 inh -10%.
Nc1ccc2c(c1)C/C(=C/c1ccco1)C2=O was read as BAZ2B block inconclusive, G9a block 7.1µM*, JMJD2A Tudor inh -33%, HP1b binding inh -15%, PLK1 PBD block inconclusive and ALOX12 inh inconclusive.
O=C(O)c1cccc(-c2nnn(Cc3ccccc3Cl)n2)c1 was read as BAZ2B block 10%, G9a block 10%[59 µM], JMJD2A Tudor inh inconclusive, HP1b binding inh 10%, PLK1 PBD block 21µM* and ALOX12 inh 0%.
Screening O=c1nc2c(O)cccn2c2c1c(=O)[nH]c1ccccc12 returned BAZ2B block inconclusive, G9a block 45µM*, JMJD2A Tudor inh 22µM*, HP1b binding inh -13%, PLK1 PBD block 24µM* and ALOX12 inh inconclusive.
`CC1CCCN(S(=O)(=O)c2ccc(NC(=O)CN3CCCCC3)cc2)C1` (configuration not stated) gave BAZ2B block -1%, G9a block 45µM*, JMJD2A Tudor inh inconclusive, HP1b binding inh 24%, PLK1 PBD block -17% and ALOX12 inh -1%.
Screening CCCn1nnnc1NC(=O)c1cc(Br)ccc1OC returned BAZ2B block inconclusive, G9a block 25µM*, JMJD2A Tudor inh -12%, HP1b binding inh 20%, PLK1 PBD block -11% and ALOX12 inh -2%.
`O=C(CCl)Nc1cc(SCC(O)CO)cc([N+](=O)[O-])c1` (configuration not stated) gave BAZ2B block -36%, G9a block 50µM*, JMJD2A Tudor inh -24%, HP1b binding inh 46%, PLK1 PBD block inconclusive and ALOX12 inh inconclusive.
Cc1cccc(C)c1NC(=O)CCCN1CC(C)OC(C)C1 (configuration not stated) was read as BAZ2B block 11%, G9a block -6%, JMJD2A Tudor inh 2%[11.4 µM], HP1b binding inh 49%, PLK1 PBD block -18% and ALOX12 inh 22%.
Cc1ccc(N2CC(C)Cn3c2nc2c3c(=O)[nH]c(=O)n2C)cc1 (configuration not stated) was read as BAZ2B block -6%, G9a block 3%, JMJD2A Tudor inh -15%, HP1b binding inh 12%, PLK1 PBD block -15% and ALOX12 inh 0%.
`CCN(C(=O)CN1CCc2ccccc21)c1c(N)n(Cc2ccccc2)c(=O)[nH]c1=O` gave BAZ2B block -16%, G9a block 28µM*, JMJD2A Tudor inh -17%, HP1b binding inh 43%, PLK1 PBD block -15% and ALOX12 inh -1%.
`CN(C(=O)CN1CCN(c2cc(-c3ccc(-c4ccccc4)cc3)ncn2)CC1)c1ccccc1` gave PLK1 PBD block -12% and ALOX12 inh 45µM*.
`COc1cccc(C(=O)/C=C/Nc2ccc(S(=O)(=O)Nc3ncccn3)cc2)c1` gave BAZ2B block 2%, G9a block 26%[59 µM], JMJD2A Tudor inh -14%, HP1b binding inh 33%, PLK1 PBD block -5% and ALOX12 inh -29%.
Screening COc1ccc(S(=O)(=O)Nc2cccc(-c3ccc4nncn4n3)c2)c(OC)c1 returned BAZ2B block 2%, G9a block 11µM*, JMJD2A Tudor inh 3%, HP1b binding inh inconclusive, PLK1 PBD block 17µM* and ALOX12 inh inconclusive.
For Fc1ccccc1-c1csc(-c2cccnc2)n1 the results were BAZ2B block 88%, G9a block -14%, JMJD2A Tudor inh 52%, HP1b binding inh 135%, PLK1 PBD block -1% and ALOX12 inh -11%.
CC(C)CC(NC(=O)c1ccccc1)C(=O)OCC(=O)Nc1ccc(Br)cn1 (configuration not stated) was read as BAZ2B block 7%, G9a block -46%, JMJD2A Tudor inh -16%, HP1b binding inh 19%, PLK1 PBD block 2% and ALOX12 inh 6%.
`N#CC1=C(N)C2=C(N3CCCCC3)CCCC2C1(C#N)C#N` (configuration not stated) gave BAZ2B block 50µM*, G9a block inconclusive, JMJD2A Tudor inh -30%, HP1b binding inh 12% and PLK1 PBD block inconclusive.
